Bioassay records from PubChem.
MazEF act – increases E. coli MazEF RNase cleavage of RNA. P0AE70. FAM/BHQ RNA-DNA oligo cleavage fluorescence, 5 h. activation, % at 20 µM. 350,000 tested, 0.32% active. AID 504720; in the data active = activation above about 50%
Target sequence (P0AE70 whole entry, looked up): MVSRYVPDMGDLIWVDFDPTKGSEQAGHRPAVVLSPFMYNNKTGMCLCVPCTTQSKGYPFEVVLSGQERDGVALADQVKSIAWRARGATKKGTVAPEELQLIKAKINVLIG
Anthrax LF inh2 – anthrax lethal factor protease inhibition. inhibition, % at 10 µM. P15917. 360,000 tested, 0.12% active. multiplex microsphere protease cleavage assay, LF
BoNT F protease – inhibitors of Botulinum neurotoxin F light chain protease. Multiplex microsphere protease cleavage assay, flow cytometry. inhibition, % at 10 µM. 360,000 tested, 0.22% active. AID 588497; in the data active = inhibition above about 35%, passing the limit was not always enough; inconclusive = no clear call, values can overlap the other calls
BoNT A protease – inhibitors of Botulinum neurotoxin A light chain protease; inhibition, % at 10 µM; AID 588499; multiplex microsphere protease substrate cleavage, flow cytometry; 360,000 tested, 0.17% active
Bead autofluor – counter-screen for toxin protease inhibitors: compound fluorescence | fluorescence intensity (no concentration beside the values) | compound autofluorescence counterscreen, microsphere flow cytometry; hits give high values | 360,000 tested, 3.1% active; in the data active = fluorescence intensity above about 16000; inconclusive = no clear call, values can overlap the other calls
SSB-PriA inh – K. pneumoniae PriA-SSBct interaction inhibition. 430,000 tested, 0.6% active. inhibition, % at 33 µM. AlphaScreen SSBct-PriA binding, biotinylated peptide; in the data active = inhibition mostly above about 37%, no sharp cut-off; inactive = mostly below about 20%
A number is an active result; . = inactive; ? = inconclusive; / = no result given. Most compounds without a hit are left out; they make up all but 3.3% or so of the library. Cut-off read from the data, not from the text of the source, unless noted: active = inhibition above about 30%; inconclusive = no clear call, values can overlap the other calls; inactive = below that.

SMILES	MazEF act	Anthrax LF inh2	BoNT F protease	BoNT A protease	Bead autofluor	SSB-PriA inh
Fc1ccc(-[n+]2nc(Nc3ccccc3)sc2-c2c(Cl)cccc2Cl)cc1	.	.	.	.	.	46
COc1ccc2oc(-c3csc(NC(=O)c4ccccc4Cl)n3)cc2c1	/	/	/	/	/	.
N/C(=N\OC(=O)c1cccc2ccccc12)c1cccc([N+](=O)[O-])c1	55.2	.	.	.	16600	/
CCCCOc1ccccc1-c1cc2c(SCC(=O)Nc3ccc(C)c(Cl)c3)nccn2n1	/	/	/	/	/	.
CCS(=O)(=O)N1CCC(C(=O)Nc2cccc(F)c2)CC1	.	.	.	.	.	.
CN(C)c1nc(-c2ccccn2)nnc1-c1ccccc1	.	.	.	.	.	98
COc1ccc(N2CC(CNC(=O)c3cccs3)OC2=O)cc1 (configuration not stated)	/	/	/	/	/	.
O=C(c1ccc(-c2cc(O)c3ncccc3c2)cc1)N1CCNCC1	.	.	.	.	.	74.4
Clc1cccc(C(Cc2nc3ccccc3[nH]2)=NNc2ccccc2)c1	/	/	/	/	/	.
CCC1S/C(=N/N=C/c2ccco2)N(Cc2ccccc2C)C1=O (configuration not stated)	.	40.7	?	?	.	/
Cc1ccc(S(=O)(=O)N2CCOCC2)c2nsnc12	.	.	.	.	17116	.
O=C(O)COc1ccc(NC(=O)c2ccc3c(c2)C(=O)N(C2CCCCC2)C3=O)cc1	.	.	.	.	.	.
O=C(Cn1c(=O)oc2ccccc21)NCc1cccnc1-c1ccsc1	/	/	/	/	/	.
Cc1ccccc1C(=O)Nc1c(-c2cccs2)c(=O)c2ccccc2n1C	.	.	.	.	.	.
O=C(NC1CCN(c2cc(C(F)(F)F)ncn2)CC1)c1n[nH]c2ccccc12	/	/	/	/	/	.
Cc1ccc2cccc(OC(=O)N3CCCC3)c2n1	.	.	.	.	22325	.
O=C(c1sc2ccccc2c1Cl)N(Cc1ccccc1Cl)C1CCS(=O)(=O)C1 (configuration not stated)	.	.	.	.	22430	.
CC(C)NC(=O)c1ccccc1NC(=O)c1ccccc1N(C)S(C)(=O)=O	.	.	.	.	.	.
FC(F)(F)c1cc(-c2ccco2)nc(-n2nnc3ccccc32)n1	.	.	.	.	.	.
COC(=O)c1ccc2c(=O)n(CCC(=O)NCc3ccc(Cl)cc3)c(=S)[nH]c2c1	/	/	/	/	/	.
CCOC(=O)N1CCN(S(=O)(=O)c2ccc(C(=O)Nc3sc(Cc4ccc5c(c4)OCO5)c(C)c3C#N)cc2)CC1	/	/	/	/	/	.
COc1ccccc1-c1nc(C#N)c(N2CCN(c3cccc(Cl)c3)CC2)o1	.	.	.	.	25154	.
Cc1cc(Br)cn2ccnc12	.	.	.	.	22557	.
CC(C)(C)c1ccc(-c2nc(C=O)c3ccccn23)cc1	.	.	.	?	18863	.
COc1ccc(Cn2cnc3c4ccccc4n(CC(=O)NCCc4ccccc4)c3c2=O)cc1	/	/	/	/	/	.
SMILES	MazEF act	Anthrax LF inh2	BoNT F protease	BoNT A protease	Bead autofluor	SSB-PriA inh
CCOC(=O)N1CCN(C/C(C)=C/c2ccccc2)CC1	.	.	.	?	20298	.
Cc1ccc2c(c1)CCCN2C(=O)C1CCCO1 (configuration not stated)	.	.	.	.	22991	.
COc1ccc2nc3ccccc3nc2c1N	.	.	.	.	.	48
Cc1ccc(N(Cc2ccc(C(=O)NC3CCCCC3)cc2)S(C)(=O)=O)cc1C	51	.	.	.	.	.
CC(=O)Nc1ccc(NC(=O)CSc2nnc(-c3cccnc3)o2)cc1	.	?	.	.	?	.
Cc1nn(CCC(=O)NNC(=S)Nc2cccc(Cl)c2)c(C)c1[N+](=O)[O-]	.	.	.	.	20563	.
CCn1c2c(c3cc(Br)ccc31)CCCC2=NO	/	/	/	/	/	.
O=C(N1CCCCC1)N1CCN(C(c2ccccc2)c2ccccc2)CC1	.	.	.	.	.	.
CS(=O)(=O)N1CCN(C(=O)c2ccc(Cl)s2)CC1	.	.	.	.	.	.
O=C(CSc1ncccc1-c1nc(-c2cccs2)no1)NCc1cccc(Cl)c1	/	/	/	/	/	.
COc1ccc(N=Cc2c(O)n(-c3cccc(C)n3)c(=O)c3ccccc23)c(OC)c1	277.5	62.9	?	.	.	.
CN(C)S(=O)(=O)c1ccc(C(=O)NCCC(O)C2CC2)cc1 (configuration not stated)	/	/	/	/	/	.
